The whole screen tested about 5,500 compounds, of which about 2,000 (36%) were called active. About 18% were inconclusive and are not listed. Cut-off read from the data, not from the text of the source: active = normalized growth mostly below about 0.91 (no sharp cut-off); inconclusive = no clear call, values can overlap the other calls; inactive = mostly above about 0.92. The list shows a part of the results.
Assay: chemical genetic growth profiling, strain panel (AID 1159580);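 note: tested at 20 µM; growth read once vehicle control cultures reached saturation at 30 °C; 1 = growth at the plate median or of vehicle wells; lower values mean less growth of the strain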
Details: growth OD

Measured: normalized growth

C[N+]1(C)C[C@H](O)[C@H](C(=O)[O-])C1
inactive: S. cerevisiae deletion strains, locus YJR043C, strain POL32, active compounds read low 0.995 | S. cerevisiae deletion strains, locus YJR075W, strain HOC1, active compounds read low 0.994 | S. cerevisiae deletion strains, locus YKL009W, strain mrt4, active compounds read low 0.991 | S. cerevisiae deletion strains, locus YKL068W, active compounds read low 0.996 | S. cerevisiae deletion strains, locus YKL085W, strain MDH1 (second series), active compounds read low 0.988 | S. cerevisiae deletion strains, locus YKL085W, strain MDH1, active compounds read low 0.988 | S. cerevisiae deletion strains, locus YKL160W, strain elf1, active compounds read low 0.993 | S. cerevisiae deletion strains, locus YKL190W, strain CNB1, active compounds read low 1.01 | S. cerevisiae deletion strains, locus YKR001C, strain vps1, active compounds read low 0.995 | S. cerevisiae deletion strains, locus YKR026C, strain gcn3, active compounds read low 1.01 | S. cerevisiae deletion strains, locus YKR091W, strain srl3, active compounds read low 1.01 | S. cerevisiae deletion strains, locus YLL001W, strain dnm1, active compounds read low 1 | S. cerevisiae deletion strains, locus YLL026W, active compounds read low 1.02 | S. cerevisiae deletion strains, locus YLL041C, strain sdh2, active compounds read low 1.01 | S. cerevisiae deletion strains, locus YLR027C, strain aat2, active compounds read low 1.01 | S. cerevisiae deletion strains, locus YLR039C, strain RIC1, active compounds read low 1.02 | S. cerevisiae deletion strains, locus YLR058C, strain SHM2, active compounds read low 1.01 | S. cerevisiae deletion strains, locus YLR102C, strain apc9, active compounds read low 0.995 | S. cerevisiae deletion strains, locus YLR221C, strain rsa3, active compounds read low 0.997 | S. cerevisiae deletion strains, locus YLR258W, strain gsy2, active compounds read low 1.03 | S. cerevisiae deletion strains, locus YLR262C, strain YPT6 (second series), active compounds read low 1.02 | S. cerevisiae deletion strains, locus YLR262C, strain YPT6, active compounds read low 1.01 | S. cerevisiae deletion strains, locus YLR268W, strain sec22, active compounds read low 0.991 | S. cerevisiae deletion strains, locus YLR320W, strain mms22, active compounds read low 1.03 | S. cerevisiae deletion strains, locus YLR330W, strain CHS5, active compounds read low 1 | S. cerevisiae deletion strains, locus YLR342W, strain FKS1 (second series), active compounds read low 1.02 | S. cerevisiae deletion strains, locus YLR342W, strain FKS1, active compounds read low 1.01 | S. cerevisiae deletion strains, locus YLR357W, strain rsc2, active compounds read low 1.02 | S. cerevisiae deletion strains, locus YLR370C, strain arc18, active compounds read low 1.02 | S. cerevisiae deletion strains, locus YLR371W, strain rom2, active compounds read low 0.996 | S. cerevisiae deletion strains, locus YLR384C, strain iki3, active compounds read low 1.02 | S. cerevisiae deletion strains, locus YLR418C, strain cdc73, active compounds read low 1.01 | S. cerevisiae deletion strains, locus YML016C, strain PPZ1, active compounds read low 1.01 | S. cerevisiae deletion strains, locus YML032C, strain rad52, active compounds read low 0.991 | S. cerevisiae deletion strains, locus YML120C, strain ndi1, active compounds read low 0.991 | S. cerevisiae deletion strains, locus YML124C, strain tub3, active compounds read low 0.997 | S. cerevisiae deletion strains, locus YMR058W, strain fet3, active compounds read low 1.01 | S. cerevisiae deletion strains, locus YMR078C, strain ctf18, active compounds read low 1.01 | S. cerevisiae deletion strains, locus YMR125W, strain sto1, active compounds read low 1.02 | S. cerevisiae deletion strains, locus YMR129W, active compounds read low 1.01 | S. cerevisiae deletion strains, locus YMR205C, strain PFK2, active compounds read low 1.04 | S. cerevisiae deletion strains, locus YMR223W, strain ubp8, active compounds read low 0.989 | S. cerevisiae deletion strains, locus YMR231W, strain pep5, active compounds read low 1.01 | S. cerevisiae deletion strains, locus YMR263W, strain SAP30, active compounds read low 1.02 | S. cerevisiae deletion strains, locus YMR307W, strain GAS1, active compounds read low 1.07 | S. cerevisiae deletion strains, locus YNL067W, strain RPL9B, active compounds read low 1.01 | S. cerevisiae deletion strains, locus YNL071W, strain lat1, active compounds read low 1.02 | S. cerevisiae deletion strains, locus YNL128W, strain TEP1, active compounds read low 1.01 | S. cerevisiae deletion strains, locus YNL153C, strain GIM3, active compounds read low 1.01 | S. cerevisiae deletion strains, locus YNL209W, strain ssb2, active compounds read low 1.01 | S. cerevisiae deletion strains, locus YNL233W, strain BNI4, active compounds read low 1.01 | S. cerevisiae deletion strains, locus YNL248C, strain rpa49, active compounds read low 0.98 | S. cerevisiae deletion strains, locus YNL250W, strain rad50, active compounds read low 0.992 | S. cerevisiae deletion strains, locus YNL271C, strain bni1, active compounds read low 0.995 | S. cerevisiae deletion strains, locus YNL298W, strain CLA4, active compounds read low 1 | S. cerevisiae deletion strains, locus YNL307C, strain MCK1, active compounds read low 1.01 | S. cerevisiae deletion strains, locus YNL322C, strain KRE1 (second series), active compounds read low 1.02 | S. cerevisiae deletion strains, locus YNL322C, strain KRE1, active compounds read low 1.01 | S. cerevisiae deletion strains, locus YNR049C, strain mso1, active compounds read low 1.01 | S. cerevisiae deletion strains, locus YNR052C, strain pop2, active compounds read low 1 | S. cerevisiae deletion strains, locus YOL006C, strain TOP1, active compounds read low 1.06 | S. cerevisiae deletion strains, locus YOL012C, strain htz1 0.813 | S. cerevisiae deletion strains, locus YOL147C, strain pex11, active compounds read low 1 | S. cerevisiae deletion strains, locus YOR001W, strain rrp6, active compounds read low 0.989 | S. cerevisiae deletion strains, locus YOR061W, strain CKA2, active compounds read low 1 | S. cerevisiae deletion strains, locus YOR069W, strain VPS5, active compounds read low 1 | S. cerevisiae deletion strains, locus YOR070C, strain gyp1, active compounds read low 1.01 | S. cerevisiae deletion strains, locus YOR080W, strain dia2, active compounds read low 1.01 | S. cerevisiae deletion strains, locus YOR083W, strain WHI5, active compounds read low 0.979 | S. cerevisiae deletion strains, locus YOR106W, strain vam3, active compounds read low 0.996 | S. cerevisiae deletion strains, locus YOR136W, strain idh2, active compounds read low 0.996 | S. cerevisiae deletion strains, locus YOR144C, strain elg1, active compounds read low 0.996 | S. cerevisiae deletion strains, locus YOR184W, strain ser1, active compounds read low 1.01 | S. cerevisiae deletion strains, locus YOR265W, strain rbl2, active compounds read low 1.01 | S. cerevisiae deletion strains, locus YOR270C, strain vph1, active compounds read low 1.02 | S. cerevisiae deletion strains, locus YOR290C, strain snf2, active compounds read low 1 | S. cerevisiae deletion strains, locus YOR316C, strain cot1, active compounds read low 0.995 | S. cerevisiae deletion strains, locus YPL051W, strain arl3, active compounds read low 1.02 | S. cerevisiae deletion strains, locus YPL055C, strain LGE1, active compounds read low 1.03 | S. cerevisiae deletion strains, locus YPL078C, strain atp4, active compounds read low 1 | S. cerevisiae deletion strains, locus YPL106C, strain sse1, active compounds read low 1.04 | S. cerevisiae deletion strains, locus YPL240C, strain hsp82, active compounds read low 1.02 | S. cerevisiae deletion strains, locus YPL241C, strain CIN2, active compounds read low 1.01 | S. cerevisiae deletion strains, locus YPR119W, strain clb2, active compounds read low 1 | S. cerevisiae deletion strains, locus YPR141C, strain kar3, active compounds read low 1 | S. cerevisiae deletion strains, locus YPR163C, strain tif3, active compounds read low 0.996 | S. cerevisiae deletion strains, locus YPR167C, strain met16, active compounds read low 0.995 | S. cerevisiae deletion strains, strain wtn01, active compounds read low 0.988 | S. cerevisiae strains, strain wild type, active compounds read low 1
